# Experimental data: publication PMC5540273 (PLoS ONE, 2017)
# Read-outs that look alike come from different tables or passages of the source.
# How the values were obtained:
# GRK2 = tested on: T1, GRK2; details: concentration: 1 μM, replicates: in singlicate; n = 1
# T1 construct: gene ADRBK1
# GRK3 = tested on: T2, GRK3; details: concentration: 1 μM, replicates: in singlicate; n = 1
# T2 construct: gene ADRBK2
# GRK4 = details: concentration: 1 μM, replicates: in singlicate; n = 1
# GRK7 = details: concentration: 1 μM, replicates: in singlicate; n = 1
# GSK3A = details: concentration: 1 μM, replicates: in singlicate; n = 1
# GSK3B = details: n = 1
# HASPIN = tested on: T3, HASPIN; details: concentration: 1 μM, replicates: in singlicate; n = 1
# T3 construct: gene GSG2
# HCK = details: concentration: 1 μM, replicates: in singlicate; n = 1
# HIPK1 = details: concentration: 1 μM, replicates: in singlicate; n = 1
# HIPK2 = details: concentration: 1 μM, replicates: in singlicate; n = 1
# HIPK3 = details: concentration: 1 μM, replicates: in singlicate; n = 1
# HIPK4 = details: concentration: 1 μM, replicates: in singlicate; n = 1
# HPK1 = details: concentration: 1 μM, replicates: in singlicate; n = 1
# HUNK = details: concentration: 1 μM, replicates: in singlicate; n = 1
# ICK = details: concentration: 1 μM, replicates: in singlicate; n = 1
# IGF1R = details: concentration: 1 μM, replicates: in singlicate; n = 1
# IKK-alpha = tested on: T4, IKK-alpha; details: concentration: 1 μM, replicates: in singlicate; n = 1
# T4 construct: gene CHUK
# IKK-beta = tested on: T5, IKK-beta; details: concentration: 1 μM, replicates: in singlicate; n = 1
# T5 construct: gene IKBKB
# IKK-epsilon = tested on: T6, IKK-epsilon; details: concentration: 1 μM, replicates: in singlicate; n = 1
# T6 construct: gene IKBKE
# INSRR = details: concentration: 1 μM, replicates: in singlicate; n = 1
# [1] = concentration: 1 μM, replicates: in singlicate
# 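Further: KINOMEscan kinase panel screen.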
compound,measurement,setting,value
Nc1n[nH]c2ncc(-c3ccccc3)cc12 [SB-517081],%Inh,GRK2,0%
same,%Inh,GRK3,22%
same,%Inh,GRK4,21%
same,%Inh,GRK7,0%
same,%Inh,GSK3A,34%
same,%Inh,GSK3B; 1 µM,20%
same,%Inh,HASPIN,0%
same,%Inh,HCK,0%
same,%Inh,HIPK1,0%
same,%Inh,HIPK2,0%
same,%Inh,HIPK3,12%
same,%Inh,HIPK4,0%
same,%Inh,HPK1,44%
same,%Inh,HUNK,13%
same,%Inh,ICK,0%
same,%Inh,IGF1R,18%
same,%Inh,IKK-alpha,27%
same,%Inh,IKK-beta,65%
same,%Inh,IKK-epsilon,13%
same,%Inh,INSRR,0%
Cc1nc(N(C)[C@H]2CN(C(=O)CC#N)CC[C@H]2C)c2cc[nH]c2n1,%Inh,GRK2,0%
same,%Inh,GRK3,0%
same,%Inh,GRK4,0%
same,%Inh,GRK7,0%
same,%Inh,GSK3A,9%
same,%Inh,GSK3B; [1],0%
same,%Inh,HASPIN,0%
same,%Inh,HCK,0%
same,%Inh,HIPK1,6%
same,%Inh,HIPK2,0%
same,%Inh,HIPK3,9%
same,%Inh,HIPK4,0%
same,%Inh,HPK1,0%
same,%Inh,HUNK,0%
same,%Inh,ICK,0%
same,%Inh,IGF1R,0%
same,%Inh,IKK-alpha,0%
same,%Inh,IKK-beta,5%
same,%Inh,IKK-epsilon,0%
same,%Inh,INSRR,0%
COc1cc2nccc(Nc3cccc(Oc4ccccc4)c3)c2cc1OC.Cl [GW284543],%Inh,GRK2,28%
same,%Inh,GRK3,16%
same,%Inh,GRK4,7%
same,%Inh,GRK7,0%
same,%Inh,GSK3A,5%
same,%Inh,GSK3B; [1],0%
same,%Inh,HASPIN,11%
same,%Inh,HCK,44%
same,%Inh,HIPK1,0%
same,%Inh,HIPK2,25%
same,%Inh,HIPK3,0%
same,%Inh,HIPK4,21%
same,%Inh,HPK1,2%
same,%Inh,HUNK,15%
same,%Inh,ICK,0%
same,%Inh,IGF1R,14%
same,%Inh,IKK-alpha,0%
same,%Inh,IKK-beta,0%
same,%Inh,IKK-epsilon,0%
same,%Inh,INSRR,0%
COc1ccc(-c2coc3ccc(-c4nnc(SCc5cccc(C#N)c5)o4)cc23)cc1,%Inh,GRK2,0%
same,%Inh,GRK3,0%
same,%Inh,GRK4,0%
same,%Inh,GRK7,27%
same,%Inh,GSK3A,96.1%
same,%Inh,GSK3B; [1],45%
same,%Inh,HASPIN,0%
same,%Inh,HCK,20%
same,%Inh,HIPK1,32%
same,%Inh,HIPK2,24%
same,%Inh,HIPK3,20%
same,%Inh,HIPK4,0%
same,%Inh,HPK1,0%
same,%Inh,HUNK,0%
same,%Inh,ICK,17%
same,%Inh,IGF1R,0%
same,%Inh,IKK-alpha,19%
same,%Inh,IKK-beta,7%
same,%Inh,IKK-epsilon,0%
same,%Inh,INSRR,0%
O=C(Nc1n[nH]c2nc(-c3ccccc3)c(Cl)cc12)C1CC1 [SB-734909],%Inh,GRK2,0%
same,%Inh,GRK3,83%
same,%Inh,GRK4,17%
same,%Inh,GRK7,0%
same,%Inh,GSK3A,90.6%
same,%Inh,GSK3B; 1 µM,56%
same,%Inh,HASPIN,0%
same,%Inh,HCK,0%
same,%Inh,HIPK1,20%
same,%Inh,HIPK2,0%
same,%Inh,HIPK3,33%
same,%Inh,HIPK4,0%
same,%Inh,HPK1,11%
same,%Inh,HUNK,20%
same,%Inh,ICK,29%
same,%Inh,IGF1R,0%
same,%Inh,IKK-alpha,43%
same,%Inh,IKK-beta,56%
same,%Inh,IKK-epsilon,0%
same,%Inh,INSRR,8%
COC(=O)c1c(-c2ccccc2)c2cc(Br)ccc2c(=O)n1Cc1ccc(S(C)(=O)=O)cc1,%Inh,GRK2,14%
same,%Inh,GRK3,0%
same,%Inh,GRK4,0%
same,%Inh,GRK7,35%
same,%Inh,GSK3A,0%
same,%Inh,GSK3B; [1],19%
same,%Inh,HASPIN,31%
same,%Inh,HCK,9%
same,%Inh,HIPK1,33%
same,%Inh,HIPK2,18%
same,%Inh,HIPK3,10%
same,%Inh,HIPK4,5%
same,%Inh,HPK1,0%
same,%Inh,HUNK,27%
same,%Inh,ICK,50%
same,%Inh,IGF1R,9%
same,%Inh,IKK-alpha,9%
same,%Inh,IKK-beta,6%
same,%Inh,IKK-epsilon,15%
same,%Inh,INSRR,1%
CCCNC(=O)Nc1ccc(Oc2ncnc3ccn(C)c23)cc1,%Inh,GRK2,40%
same,%Inh,GRK3,0%
same,%Inh,GRK4,6%
same,%Inh,GRK7,29%
same,%Inh,GSK3A,0%
same,%Inh,GSK3B; [1],21%
same,%Inh,HASPIN,41%
same,%Inh,HCK,7%
same,%Inh,HIPK1,35%
same,%Inh,HIPK2,29%
same,%Inh,HIPK3,14%
same,%Inh,HIPK4,19%
same,%Inh,HPK1,0%
same,%Inh,HUNK,0%
same,%Inh,ICK,17%
same,%Inh,IGF1R,0%
same,%Inh,IKK-alpha,1%
same,%Inh,IKK-beta,0%
same,%Inh,IKK-epsilon,0%
same,%Inh,INSRR,0%
Cc1c(Cn2c(C)nn3c(=O)cc(N4CCO[C@H](C)C4)nc23)cccc1C(F)(F)F [GSK2373690],%Inh,GRK2,0%
same,%Inh,GRK3,18%
same,%Inh,GRK4,3%
same,%Inh,GRK7,0%
same,%Inh,GSK3A,13%
same,%Inh,GSK3B; [1],6%
same,%Inh,HASPIN,0%
same,%Inh,HCK,0%
same,%Inh,HIPK1,13%
same,%Inh,HIPK2,0%
same,%Inh,HIPK3,30%
same,%Inh,HIPK4,0%
same,%Inh,HPK1,24%
same,%Inh,HUNK,4%
same,%Inh,ICK,1%
same,%Inh,IGF1R,41%
same,%Inh,IKK-alpha,0%
same,%Inh,IKK-beta,3%
same,%Inh,IKK-epsilon,0%
same,%Inh,INSRR,14%
CCn1c(-c2ccoc2)nc2cnccc21 [SB-733887],%Inh,GRK2,0%
same,%Inh,GRK3,0%
same,%Inh,GRK4,0%
same,%Inh,GRK7,93.9%
same,%Inh,GSK3A,35%
same,%Inh,GSK3B; [1],22%
same,%Inh,HASPIN,37%
same,%Inh,HCK,0%
same,%Inh,HIPK1,0%
same,%Inh,HIPK2,0%
same,%Inh,HIPK3,20%
same,%Inh,HIPK4,0%
same,%Inh,HPK1,35%
same,%Inh,HUNK,0%
same,%Inh,ICK,14%
same,%Inh,IGF1R,0%
same,%Inh,IKK-alpha,30%
same,%Inh,IKK-beta,29%
same,%Inh,IKK-epsilon,60%
same,%Inh,INSRR,0%
COc1ccc(-n2cnc3c(N)ncnc32)cc1 [SKF-97236],%Inh,GRK2,12%
same,%Inh,GRK3,0%
same,%Inh,GRK4,22%
same,%Inh,GRK7,3%
same,%Inh,GSK3A,6%
same,%Inh,GSK3B; [1],15%
same,%Inh,HASPIN,0%
same,%Inh,HCK,0%
same,%Inh,HIPK1,24%
same,%Inh,HIPK2,5%
same,%Inh,HIPK3,12%
same,%Inh,HIPK4,29%
same,%Inh,HPK1,5%
same,%Inh,HUNK,0%
same,%Inh,ICK,0%
same,%Inh,IGF1R,19%
same,%Inh,IKK-alpha,0%
same,%Inh,IKK-beta,19%
same,%Inh,IKK-epsilon,3%
same,%Inh,INSRR,2%
